# This excerpt belongs to a sample that is enriched for the strongest signals.
# B1: B3GalT2 (Rattus norvegicus) (protein)
# chain: LMLQWRRRHCCFAKMSWNAKRSLFRTHLMGVLSLVFLFAMFLFFNHHDWLPGRPGFKENPVTYTFRGFRSTKTETNQSSLRNIWKEVVPQTLRPQTATNSNNTELSPQGVTGLENTLSANGSIYNEKGTGHPNSYHFKYIINEPEKCQEKSPFLILLIAAEPGQIEARRAIRQTWGNETLAPGIQITRIFLLGISIKLNGYLQHAIQEESIQYHDIIQQEYLDTYYNLTIKTLMGMNWVATYCPHTPYVMKTDSDMFVNTEYLIHKLLKPDLPPRHNYFTGYLMRGYAPNRNKDSKWYMPPDLYPSERYPVFCSGTGYVFSGDLAEKIFKVSLGIRRLHLEDVYVGICLAKLRVDPVPPPNEFVFNHWRVSYSSCKYSHLITSHQFQPSELIKYWNHLQQNKHNACVNAAKEKAGRYRHRKLH
# Experiments:
# Test in all cases: glycan array binding signal (z-score within array); higher = stronger binding
# Conditions in all cases: glycan notation: IUPAC condensed, linker removed
# Kdn(a2-3)Gal(b1-4)GlcNAc = biological target: Kdn(a2-3)Gal(b1-4)GlcNAc
# Outline: (§1)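 The Consortium for Functional Glycomics database supplied 3228 glycan arrays, of which those lacking an available protein sequence were dropped. The binding signal, a within-array Z-score, was averaged across arrays of the same protein sequence and across linkers. Negative scores can be read as non-binding.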
# Man(a1-2)Man(a1-3)Man = biological target: Man(a1-2)Man(a1-3)Man
# Outline: as §1
# [1] = biological target: Man(a1-2)Man(a1-3)[Man(a1-2)Man(a1-6)]Man(a1-6)[Man(a1-2)Man(a1-2)Man(a1-3)]Man(b1-4)GlcNAc(b1-4)GlcNAc
# Outline: as §1
# [2] = biological target: Neu5Ac(a2-3)Gal(b1-3)GalNAc(b1-3)Gal(a1-4)Gal(b1-4)Glc
# Outline: as §1
# [3] = biological target: Neu5Ac(a2-3)Gal(b1-4)GlcNAc
# Outline: as §1
# [4] = biological target: Neu5Ac(a2-3)Gal(b1-4)GlcNAc(b1-2)Man(a1-3)[GlcNAc(b1-4)][Neu5Ac(a2-3)Gal(b1-4)GlcNAc(b1-2)Man(a1-6)]Man(b1-4)GlcNAc(b1-4)GlcNAc
# Outline: as §1
# [5] = biological target: Neu5Ac(a2-3)Gal(b1-4)GlcNAc(b1-2)Man(a1-3)[Neu5Ac(a2-3)Gal(b1-4)GlcNAc(b1-2)Man(a1-6)]Man(b1-4)GlcNAc(b1-4)GlcNAc
# Outline: as §1
# [6] = biological target: Neu5Ac(a2-3)Gal(b1-4)[Fuc(a1-3)]GlcNAc6S
# Outline: as §1
# Neu5Ac(a2-3)GalNAc = biological target: Neu5Ac(a2-3)GalNAc
# Outline: as §1
# Neu5Ac(a2-6)Gal = biological target: Neu5Ac(a2-6)Gal
# Outline: as §1
# [7] = biological target: Neu5Ac(a2-6)Gal(b1-4)GlcNAc(b1-2)Man(a1-6)[Man(a1-3)]Man(b1-4)GlcNAc(b1-4)GlcNAc
# Outline: as §1
# [8] = biological target: Neu5Ac(a2-6)Gal(b1-4)GlcNAc(b1-2)[Neu5Ac(a2-6)Gal(b1-4)GlcNAc(b1-4)]Man(a1-3)[GlcNAc(b1-4)][Neu5Ac(a2-6)Gal(b1-4)GlcNAc(b1-2)[Neu5Ac(a2-6)Gal(b1-4)GlcNAc(b1-6)]Man(a1-6)]Man(b1-4)GlcNAc(b1-4)GlcNAc
# Outline: as §1
# [9] = biological target: Neu5Ac(a2-6)Gal(b1-4)GlcNAc(b1-2)[Neu5Ac(a2-6)Gal(b1-4)GlcNAc(b1-4)]Man(a1-3)[GlcNAc(b1-4)][Neu5Ac(a2-6)Gal(b1-4)GlcNAc(b1-4)Man(a1-6)]Man(b1-4)GlcNAc(b1-4)GlcNAc
# Outline: as §1
# [10] = biological target: Neu5Ac(a2-6)Gal(b1-4)GlcNAc(b1-3)Gal(b1-4)GlcNAc(b1-3)Gal(b1-4)GlcNAc(b1-2)Man(a1-3)[Neu5Ac(a2-6)Gal(b1-4)GlcNAc(b1-3)Gal(b1-4)GlcNAc(b1-3)Gal(b1-4)GlcNAc(b1-2)Man(a1-6)]GalNAc
# Outline: as §1
# [11] = biological target: Neu5Ac(a2-6)Gal(b1-4)GlcNAc(b1-3)[Neu5Ac(a2-6)Gal(b1-4)GlcNAc(b1-6)]GalNAc
# Outline: as §1
# [12] = biological target: Neu5Gc(a2-3)Gal(b1-4)[Fuc(a1-3)]GlcNAc
# Outline: as §1
binder,measurement,setting,value
B1,glycan array binding signal (z-score),Kdn(a2-3)Gal(b1-4)GlcNAc,2.76
same,glycan array binding signal (z-score),Man(a1-2)Man(a1-3)Man,0.139
same,glycan array binding signal (z-score),[1],-0.337
same,glycan array binding signal (z-score),[2],-0.318
same,glycan array binding signal (z-score),[3],1.9
same,glycan array binding signal (z-score),[4],0.483
same,glycan array binding signal (z-score),[5],1.88
same,glycan array binding signal (z-score),[6],0.576
same,glycan array binding signal (z-score),Neu5Ac(a2-3)GalNAc,2.8
same,glycan array binding signal (z-score),Neu5Ac(a2-6)Gal,2.53
same,glycan array binding signal (z-score),[7],0.005
same,glycan array binding signal (z-score),[8],2.01
same,glycan array binding signal (z-score),[9],1.82
same,glycan array binding signal (z-score),[10],2.1
same,glycan array binding signal (z-score),[11],-1.14
same,glycan array binding signal (z-score),[12],-0.164
